Results on 36 compounds are retold here after PubChem BioAssay.

The test is described as follows: blood-stage malaria parasite viability loss – strain 3D7, DAPI fluorescence, 100 nL, primary screen (AID 1184).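 Further: parasites grown inside human red blood cells in medium with human serum.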 To be noted: P. falciparum 3D7 growth, 3 d, higher = more signal.
With `CCN1C(=O)[C@H]2[C@H]3[C@H](O)[C@H](O)CC(=NOC(C)CN4CCCCc5nc(C)c(C)cc54)[C@@H]3CC[C@H]2C1=O` (stereo partly specified), the z-score came to 0.0706.
Next, `CO[C@H]1COC(=O)[C@H](C)COC(=O)CC=C[C@@H](C)[C@H](OC)COC(=O)CC=C[C@@H]1C`: 1.7; `CC(=O)OC[C@H]1O[C@H](CCON=C(C)CCC(=O)OC[C@H]2O[C@H](C#Cc3ccccc3)C=C[C@@H]2Oc2ccc(C)cc2)C=C[C@@H]1OC(C)=O`: 0.724.
In turn, `CC(=O)C[C@H](O)[C@@H](NC(=O)OC(C)(C)C)C(C)C` gave a z-score of -1.24.
In turn, `COC(=O)[C@H](C)NC(=O)CCC1CC(OC(=O)NCc2ccc3c(c2)OCO3)CC2(CCCC(COC(=O)NCCOc3ccccc3)O2)O1` (stereo partly specified) yielded a z-score of -1.79.
Next, `CC1(C)OCC(C(O)C2=CCCCC2=O)CO1` (stereo unspecified): -0.831; `COC(=O)[C@@H]1CC[C@H](C)[C@@H](c2ccc(C)cc2)N1C(=O)c1ccc(C=NOC(C)CN2CCCCc3nc(C)c(C)cc32)cc1` (stereo partly specified): -1.76; `O=C1[C@H]2[C@H]3[C@H](O)[C@H](O)CC(=NOC[C@@H](O)COCc4ccco4)[C@H]3CC[C@H]2C(=O)N1C1CCCCC1`: -1.24.
Take `CCCNC(=O)OC[C@H]1O[C@H](CCON=CC[C@@H]2C=C[C@H](OC(C)=O)[C@@H](COC(C)=O)O2)C=C[C@@H]1Oc1ccc(OC)cc1`: the z-score was -0.133.
Turning to `COc1ccc(COC(=O)NN=C2C[C@@H](O)[C@@H](O)[C@@H]3[C@@H]4C(=O)N(c5ccc(F)cc5F)C(=O)[C@@H]4CC[C@@H]23)cc1`, the z-score is -0.351.
In the case of `CC(C)=NOCc1ccc(-c2cc(-c3ccccc3)no2)cc1`, the z-score was found to be 0.382.
As for `CO[C@@H]1COC(=O)CC=C[C@@H](C)COC(=O)[C@H](COCc2ccccc2)NC(=O)CC=C[C@H]1C`, the z-score was -1.02.
For `CCOC(=O)[C@H](CC(C)C)NC(=O)CCC1CC(OC(=O)NCc2cccc3ccccc23)CC2(CCCC(COC(=O)NCCN3CCOCC3)O2)O1` (stereo partly specified), the z-score was -1.71.
`COCCNC(=O)OCC1CCCC2(CC(OC(=O)NCCc3ccc(F)cc3)CC(CCC(=O)N[C@@H](C)C(=O)OC)O2)O1` (stereo partly specified) gave a z-score of -1.82.
Regarding `CO[C@@H]1COC(=O)CC=C[C@@H](C)[C@@H]2C=C[C@H](O)[C@@H](COC(=O)[C@H](C)NC(=O)CC=C[C@H]1C)O2`, the z-score was -0.117.
Regarding `COc1ccc(O[C@H]2C=C[C@@H](c3ccccc3)O[C@@H]2COC(=O)N2CCCCC2)cc1`, the z-score was -0.43.
As to `COc1ccc(O[C@H]2C=C[C@@H](c3ccccc3)O[C@@H]2CON=C[C@@H](C)[C@H](OCc2ccccc2)C(C)C)cc1`, the z-score was -0.118.
In turn, `CC(CCN1CCCCc2nc(C)c(C)cc21)=NOC(C)CN1CCCCc2nc(C)c(C)cc21` (stereo unspecified) yielded a z-score of -0.883.
Next, `CC=CC1=C(CO)[C@H](O)[C@H]2O[C@H]2[C@H]1O`: 0.337.
As for `CO[C@H]([C@@H](C)[C@H](OC)c1ccccc1)[C@H](C)[C@@H](OC)[C@H](C)C(C)=O`, the figure is 0.117.
Next, `O=C1[C@H]2[C@H]3[C@H](O)[C@H](O)CC(=NOCc4ccccc4)[C@@H]3CC[C@H]2C(=O)N1C1CCCCC1`: -0.368; `CO[C@@H]1COC(=O)CCC[C@@H](C)[C@H](OC)COC(=O)[C@H](Cc2ccccc2)NC(=O)CC=C[C@H]1C`: -1.34; `COc1ccc(-c2nc3c(c4c2C[C@H](C)OC4)CN(CCC(C)C)CC3)cc1`: 0.888.
Consider `CC(=O)O[C@H]1C2=C(C(=O)[C@@H]3O[C@@H]31)[C@H]1C(C)O[C@@H]2[C@@]23C(=O)[C@@H]4O[C@@H]4[C@@H](O)C2=CO[C@H](C)[C@@H]13` (stereo partly specified), for which the z-score is -0.771.
Regarding `CC(C)=CCCC(C)=CCON=C1[C@H]2CCn3c(=O)n(Cc4cc5c(cc4Cl)OCO5)c(=O)n3[C@H]2[C@H](O)[C@@H]2O[C@H]12`, the z-score is -1.17.
As for `c1ccc(C2NCCc3c2[nH]c2ccccc32)cc1` (stereo unspecified), the z-score was -0.811.
With `Cc1cc2c(nc1C)CCCN2CC(O)CN1CCN(C)CC1` (stereo unspecified), the z-score is 0.547.
As for `COC(=O)[C@H](C)NC(=O)[C@@H](C)CO`, the z-score is -0.613.
With `C[C@H](c1ccccc1)N1C(=O)[C@H]2[C@H]3[C@H](O)[C@H](O)CC(=O)[C@@H]3CC[C@H]2C1=O`, the z-score came to 0.0307.
Next, `O=C1CCCC=C1C(O)CCOCc1ccccc1` (stereo unspecified): -0.929; `O=C1[C@H]2[C@H]3[C@H](O)[C@H](O)CC(=NOC[C@@H](O)COCc4ccco4)[C@@H]3CC[C@H]2C(=O)N1c1ccc(F)cc1F`: -0.561.
`CCOC(=O)NN=C1C[C@@H](O)[C@@H](O)[C@@H]2[C@@H]3C(=O)N(C[C@@H]4CCCO4)C(=O)[C@@H]3CC[C@@H]12` registered a z-score of 0.839.
The compound `C[C@@H]1CCC2C(=O)N(Cc3ccccc3)C[C@@H](O)CN2[C@H]1c1ccc(Br)cc1` (stereo partly specified) registered a z-score of 0.787.
As to `COC(=O)[C@H](C)NC(=O)CCC1CC(OC(=O)NCc2cccc3ccccc23)CC2(CCCC(COC(=O)NCCc3ccc(Cl)cc3)O2)O1` (stereo partly specified), the z-score was -1.79.
In turn, `O=C1C[C@@H](O)[C@@H](O)[C@@H]2[C@@H]3C(=O)N(C4CCCCC4)C(=O)[C@@H]3CC[C@H]12` displayed a z-score of 0.266.
For the compound `CC(C)CON=C1[C@H]2CCn3c(=O)n(-c4ccccc4)c(=O)n3[C@H]2[C@H](O)[C@@H]2O[C@H]12`, the z-score is -1.94.
